NS1 inh: qHTS Assay for Inhibitors of Influenza NS1 Protein Function. Potency, µM (top dose mostly 46.1 µM), without a hit: at the top dose activity, positive = more growth. hit rate 0.4% among 270,000. AID 2326, 2010; calls by dose curve; further: potency means the concentration at half of the fitted maximal effect; actives are rising curves; nearly all actives have a fitted effect of over 50% in size
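In this qHTS, NS1 from influenza A is expressed in budding yeast, where it slows growth. Cells are switched from glucose to 2% galactose medium (pH 6.0, -URA), treated with compound, and growth recovery is read at OD600.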
CHX counter: Cycloheximide Counterscreen for Small Molecule Inhibitors of Shiga Toxin; cell reporter, cycloheximide protein synthesis inhibition counterscreen; max response, %; hit rate 12% among 300,000; AID 2314, 2010; in the data active means max response mostly above about 13%, no sharp cut-off; inactive means mostly below about 14%; further: read at 38.3 µM for the half of the compounds with a filed dose; 0% is about no effect
Pf growth 96h: Primary qHTS for delayed death inhibitors of the malarial parasite plastid, 96 hour incubation | Potency, µM (highest dose often 28.7 µM), for inactives: top-dose activity change, negative = inhibition, actives largely listed as inhibitors | P. falciparum luciferase reporter growth, 96 h | hit rate 6.9% among 320,000 | AID 504834, 2011; further: potency means the concentration at half of the fitted maximal effect; on the % scale 0 is the no-effect control and ±100 the full control effect
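Erythrocytes infected with luciferase-expressing P. falciparum were dispensed at 2% hematocrit and 0.05% parasitemia (final), then incubated with compounds 96 hours at 37 C in 5% CO2. Luminescence after detection reagent addition reported growth.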
Shiga toxin inh: A qHTS for Small Molecule Inhibitors of Shiga Toxin; Vero cells, Shiga toxin protein synthesis inhibition reporter; inhibition, % at 38.7 µM; hit rate 9.2% among 290,000; AID 2315, 2010; in the data active means inhibition mostly above about 28%, no sharp cut-off; inactive means mostly below about 43%; further: 0% is about no effect
Pf growth 48h: Primary qHTS for delayed death inhibitors of the malarial parasite plastid, 48 hour incubation; P. falciparum luciferase growth in erythrocytes, 48 h; Potency, µM (highest dose often 28.7 µM), for inactives: top-dose activity change, negative = inhibition, most hits filed as inhibitors; hit rate 5.9% among 310,000; AID 504832, 2011; further: potency means the concentration at half of the fitted maximal effect; on the % scale 0 is the no-effect control and ±100 the full control effect
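In quantitative HTS format, infected erythrocytes bearing luciferase-reporter parasites were treated for a single generation at 37 C. Luminescence after adding detection reagent served as the growth measure.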
FBPA Giardia inh: qHTS Assay for Inhibitors of Fructose-1,6-bisphosphate Aldolase from Giardia Lamblia; purified Giardia FBPA; hit rate 0.71% among 290,000; A8B2U2; Potency, µM (doses to about 59.6 µM), without a hit: at the highest dose activity, negative = inhibition, most hits filed as inhibitors; AID 2451, 2010; further: potency means the concentration at half of the fitted maximal effect; on the % scale 0 is the no-effect control and ±100 the full control effect; nearly all actives have a fitted effect of over 55% in size
Target sequence (A8B2U2 whole entry, looked up): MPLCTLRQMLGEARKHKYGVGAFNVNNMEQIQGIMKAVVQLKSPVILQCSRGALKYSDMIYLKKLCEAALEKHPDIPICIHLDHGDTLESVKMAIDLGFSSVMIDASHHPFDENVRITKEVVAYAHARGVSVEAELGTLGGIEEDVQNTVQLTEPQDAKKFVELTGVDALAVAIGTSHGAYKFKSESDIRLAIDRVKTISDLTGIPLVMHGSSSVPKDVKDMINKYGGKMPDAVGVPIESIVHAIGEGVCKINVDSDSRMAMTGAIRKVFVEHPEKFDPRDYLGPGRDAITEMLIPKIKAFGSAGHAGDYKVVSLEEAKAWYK
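Giardia FBPA (40 nM reagent) was preincubated 10 min at RT with compound (up to 57.5 uM final), then substrate plus GAPDH/TPI/NAD/arsenate coupling system with diaphorase/resazurin was added; resorufin fluorescence (525/598 nm) was read after 20 min.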
The depositor's hits bear a star; u = inconclusive; x = no result given; [ ] = dose if it differs, or a comment. This is a sample that favours compounds with a hit; in the whole collection about 21% have one here. Unless noted, the call rests on the fitted dose curve; in most records, active means well fitted curve in the direction sought with a large enough effect; inconclusive means small, poorly fitted or top-dose-only effect, or another doubt; inactive means no such curve, though single readings can be large; an effect the other way counts as inactive or inconclusive.

SMILES | NS1 inh | CHX counter | Pf growth 96h | Shiga toxin inh | Pf growth 48h | FBPA Giardia inh
COc1ccc(C(=O)NCC(=O)NC2=NCCS2)cc1 | -7% | 6 | 127% | 12 | 34% | -3%
CC(=O)N1CC(C)Oc2ccc(S(=O)(=O)NC(CC(=O)O)c3ccccc3)cc21 (centres undefined) | 3% | 2 | u | -6 | 29% | 13%
COc1ccc(C(CC(=O)N2CCOCC2)c2c(OC)cc(OC)c3c(-c4ccccc4)cc(=O)oc23)cc1 (centres undefined) | -8% | -3 | u | -1 | 10µM* | -3%
CCCCCc1ccc(-c2ccc(/C=C/C(=O)O)cc2)nc1 | -33% | 44* | 25% | 55* | 72% | 1%
COc1cc(OC)cc(-c2c(-c3cccs3)c3cc(-c4cnc(OC)nc4)ccc3n2C)c1 | x | x | 3.3µM* | x | 1.9µM* | x
Cc1cccc2cc(C(c3nnnn3C(C)(C)C)N(Cc3ccco3)CC3CCCO3)c(=O)[nH]c12 (centres undefined) | 8% | -4 | u | 23 | 12µM* | -5%
COc1ccc(S(=O)(=O)N2CCOCC2)cc1NC(=O)CN(C)Cc1c(F)cccc1Cl | x | -1 | u | 4 | 7.4µM* | -5%
Cc1cccc(C2Nc3ccccc3C(=O)N2CCc2ccccc2)n1 (centres undefined) | -45% | 22 | 51% | 27 | 19% | 5%
CC(=O)NCCC(=O)N1CCc2c([nH]c3ccccc23)C1c1cccc(C)c1 (centres undefined) | -5% | 19* | u | 38 | 72% | -1%
CN(C)S(=O)(=O)c1cccc(C(=O)OCC(=O)Nc2sccc2C(N)=O)c1 | -1% | -5 | 3.7µM* | -20 | 1.9µM* | 0%
CCOC(=O)CNC(=O)O[C@H]1C(=O)c2ccc(OC)cc2O[C@@H]1c1ccc2c(c1)OCO2 | x | x | x | x | x | 0%
CCCc1cc(=O)oc2cc(C)cc(OCC(=O)Nc3ccc(CN4CCOCC4)cc3)c12 | -5% | 1 | 8.3µM* | -2 | u | x
Cc1c(S(=O)(=O)Nc2cccc3ccccc23)c(=O)n(C)c(=O)n1C | x | x | -4% | x | 1% | x
O=C(NCCCN1CCCC1=O)c1ccc2c(c1)NC(=O)C(N1CCOCC1)S2 (centres undefined) | 2% | -3 | 0.93µM* | -9 | -4% | 5%
CCOC(=O)c1ccc(NC(=O)N2CCOCC2)cc1 | x | 35 | 409% | 98* | 179% | 9%
COc1ccc(NC(=O)N2CCC3(CC2)CCN(C(=O)c2cccn2C)CC3)cc1 | x | x | x | x | x | -4%
CCOC(=O)C1=C(C)NC(=O)NC1c1ccc(-c2ccc(Cl)cc2)o1 (centres undefined) | -5% | -3 | -18% | 15 | 8% | 0%
COc1ccc(/C(N)=N/OC(=O)CCc2ccccc2)cc1OC | -2% | 27* | -6% | 60 | 16% | -8%
CC(C)[C@@H](CC(=O)N[C@@H]1CCNC[C@H]1C(=O)N[C@H](CC(=O)N[C@@H](CCC(=O)O)CC(=O)O)Cc1c[nH]c2ccccc12)NC(=O)C[C@H](Cc1c[nH]c2ccccc12)NC(=O)[C@@H]1CNCC[C@H]1N | x | x | x | x | x | -24%
CC(C)CSc1nc(N2CCOCC2)c2c(c1C#N)CC(C)(C)SC2 | 0% | 0 | u | -11 | 9.3µM* | -2%
Cn1c(N/N=C/c2cccs2)nc2c1c(=O)n(Cc1ccccc1)c(=O)n2C | 17% | 3 | u | -6 | -9% | -2%
COc1ccc(CCC(=O)Nc2cccc(S(=O)(=O)N3CCOCC3)c2)cc1OC | x | x | -6% | x | -10% | x
ClC1(Cl)CC1CSc1nc2ccccc2[nH]1 (centres undefined) | x | 42* | u | 61 | 59% | -2%
O=c1cc(COc2ccccc2[N+](=O)[O-])nc2sccn12 | 4% | 10 | u | 23 | -51% | -2%
CCCC(C)(C)C(=O)Nc1ccc(Cl)cc1 | x | 2 | x | -9 | x | -6%
SMILES | NS1 inh | CHX counter | Pf growth 96h | Shiga toxin inh | Pf growth 48h | FBPA Giardia inh
COc1ccc(C(=O)CN(CCC(=O)O)S(=O)(=O)c2ccc([N+](=O)[O-])cc2)cc1 | x | x | 17% | x | 12% | x
CS(=O)(=O)c1ccc(C(=O)NNC(=O)c2ccccc2-n2cccc2)cc1 | x | x | -26% | x | 7% | x
CC(=O)Nc1cccc(/C(C)=N/NC(=O)c2cccs2)c1 | -5% | 56* | 14% | 46* | 59% | 1%
Cc1ccc(NC(=O)c2cc(S(=O)(=O)N3CCOCC3)cn2C)cc1F | 0% | -1 | u | 15 | u | -3%
CCCCNC(=O)CCn1nc(-c2ccccc2)ccc1=O | u | -3 | u | 12 | 17% | 3%
O=C(Nc1ccccc1)c1ccc(-n2cnnn2)cc1 | 2% | 15* | -10% | 23* | 44% | x
COc1ccc(CCNC(=O)COc2ccc(S(=O)(=O)NC3CCCCC3)cc2Cl)cc1 | 6% | 12 | u | -13 | 13µM* | x
CC/C=C\C/C=C\C/C=C\C/C=C\C/C=C\CCCC(=O)NCCO | x | x | x | x | x | 1%
COCCNC(=O)CN(Cc1ccc2c(c1)OCO2)C(=O)CCC(=O)Nc1nccs1 | -5% | -1 | x | -10 | 11% | 7%
CC(C)[C@@H](CC(=O)N[C@@H]1CCCC[C@H]1C(=O)N[C@H](CC(=O)N[C@@H](CCC(=O)O)CC(=O)O)Cc1ccccc1)NC(=O)C[C@H](Cc1c[nH]c2ccccc12)NC(=O)[C@@H]1CCCC[C@H]1N | x | x | x | x | x | -26%
N#Cc1c(Cl)nc(-c2ccncc2)nc1-c1ccccc1 | 2% | 1 | 6% | 21 | 20% | 7%
COc1ccc(C(=O)CSc2nnc(CN3CCCCC3)n2-c2ccc(Cl)cc2)cc1OC | -25% | -3 | 10µM* | 15 | u | -5%
O=C(O)CSc1nnc(-c2ccco2)o1 | 2% | -3 | u | -11 | 38% | 3%
COc1ccc([C@H]2CC(=O)C=C(c3ccc(C)c([N+](=O)[O-])c3)C2)cc1 | x | x | 23% | x | 5% | x
CCN1CCN(Cc2cc(=O)oc3ccc(C)cc23)CC1 | 2% | -4 | 24% | -7 | 2% | -5%
CCn1c(SCC(=O)N(Cc2ccccc2)C2CCS(=O)(=O)C2)nc2ccccc2c1=O (centres undefined) | -7% | -7 | x | -16 | 5.2µM* | -2%
CCOc1cc(C)c(-c2onc(C(F)(F)F)c2-c2csc(C)n2)c(O)c1 | -118% | -5 | 1.9µM* | 12 | 1.7µM* | -4%
COC(=O)c1cc(NC(=O)CN2CCc3cc4c(cc3C2)OCCCO4)cc(C(=O)OC)c1 | 16% | -1 | 9.3µM* | -4 | -6% | -5%

Screens as filed in PubChem BioAssay.
